# Screens (PubChem)
# a7 integrin act = activators of alpha7 integrin expression for muscular dystrophy; alpha7betagal myoblasts, beta-gal FDG fluorescence, 48 h; Potency, µM (top dose mostly 38.3 µM), without a hit: at the top dose activation, actives largely listed as activators; 350,000 tested, 0.064% active;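 also: potency is read from the fitted curve at half-maximal effect; 100% = response of the positive control SU9516; nearly all actives have a fitted effect of over 60% in size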
#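 Alpha7betagal+/- myoblasts (passage 13) were plated 16-24 hr, then exposed to compounds (1:260 dilution of DMSO stock) for 48 hours at 37C. After MPER lysis, β-galactosidase reporter activity was read as FDG fluorescence (ex 480/em 540) after 30 minutes.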
# IDH1 R132H inh = human IDH1 R132H inhibition. O75874. 390,000 tested, 0.093% active. Potency, µM (top dose mostly 76.6 µM), without a hit: top-dose activity change, negative = inhibition, usual class: inhibitors. AID 602179. IDH1-R132H enzyme, NADPH consumption, diaphorase/resazurin fluorescence; also: potency is read from the fitted curve at half-maximal effect; % is scaled to controls: 0 for no effect and ±100 for the full control effect; nearly all actives have a fitted effect of over 65% in size
#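 IDH1-R132H (0.5 ug/mL dispensed) in pH 7.5 Tris buffer was preincubated 30 min with compound, then given a substrate mix of 0.016 mM NADPH and 2 mM alpha-KG for 80 min at room temperature; remaining NADPH was read by diaphorase/resazurin fluorescence.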
# D3 ag = agonists of human D3 dopamine receptor. P35462. D3R DiscoveRx beta-arrestin cells, luminescence, 90 min. max activation, %. 410,000 tested, 0.58% active. AID 652048; in the data active = max activation above about 30%; also: 0% is about no effect
#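 Cells at 1500/well, incubated overnight, then treated with pinned compounds (dopamine as control) for 90 min at 37 degrees C. DiscoveRx reagent added for 30 - 60 minutes at room temperature; luminescence read.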
# D3 antag = D3 dopamine receptor (human) antagonism | P35462 | D3R cells, DiscoveRx beta-arrestin luminescence, antagonist mode; stronger effect = lower value | max response, negative = inhibition, % | 360,000 tested, 2.5% active | AID 652054; in the data active = max response below about -50%; inconclusive = no clear call, values can overlap the other calls; also: % is scaled to controls: 0 for no effect and ±100 for the full control effect
#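 Cells plated overnight at 1500 cells/well, then exposed to library compounds with dopamine controls for 90 minutes at 37 degrees C. DiscoveRx reagent added for 30–60 minutes at room temperature; luminescence read, quantitative HTS format.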
# B2AR arrestin = beta2AR (human) beta-arrestin recruitment activity. P07550. beta-arrestin recruitment to beta2AR, cell-based reporter. Potency, µM (highest dose often 46.1 µM), for inactives: at the highest dose activation, hits mostly activators. 330,000 tested, 0.02% active. AID 492947;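 also: potency is read from the fitted curve at half-maximal effect; 0% = DMSO controls and full agonism = EC100 isoproterenol or metaproterenol; nearly all actives have a fitted effect of over 65% in size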
# IDH1 autofl = counter-screen for mutant IDH1 inhibitors: fluorescence interference; shares compounds with IDH1 R132H inh; 750 tested, under 10 active; Resorufin detection reagent fluorescence interference, cell-free; inhibition of signal, % at 51.2 µM;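 also: 0% = wells with normal resorufin and full inhibition = wells lacking resorufin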
# WT IDH1 inh = inhibits human wild-type IDH1, mutant selectivity check. WT IDH1 enzyme, NADPH diaphorase/resazurin fluorescence. Potency, µM (doses to about 115 µM), for the others: at the top dose activity change, negative = inhibition, most hits filed as inhibitors. 750 tested, 9% active. shares compounds with IDH1 R132H inh. AID 623995;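 also: potency is read from the fitted curve at half-maximal effect; 0% = full WT IDH1 enzyme control and full inhibition = no enzyme wells; nearly all actives have a fitted effect of over 55% in size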
# Target sequence (O75874 whole entry, looked up): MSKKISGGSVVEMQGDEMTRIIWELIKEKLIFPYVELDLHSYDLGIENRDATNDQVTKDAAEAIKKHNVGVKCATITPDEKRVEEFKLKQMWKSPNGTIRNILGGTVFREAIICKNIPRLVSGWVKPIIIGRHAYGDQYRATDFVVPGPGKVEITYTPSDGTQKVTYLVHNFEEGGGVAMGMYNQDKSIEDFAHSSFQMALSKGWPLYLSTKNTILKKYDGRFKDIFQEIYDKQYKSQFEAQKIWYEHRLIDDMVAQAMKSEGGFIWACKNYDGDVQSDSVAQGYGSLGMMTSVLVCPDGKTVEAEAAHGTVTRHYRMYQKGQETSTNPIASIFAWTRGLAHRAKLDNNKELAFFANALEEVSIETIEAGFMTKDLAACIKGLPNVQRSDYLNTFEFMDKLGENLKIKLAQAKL
# IDH1 R132H conf = mutant IDH1 (human) inhibition, confirmed. IDH1 R132H enzyme, NADPH diaphorase/resazurin fluorescence. 750 tested, 83% active. shares compounds with IDH1 R132H inh. Potency, µM (highest dose often 76.6 µM), for the others: top-dose activity change, negative = inhibition, hits mostly inhibitors; also: potency is read from the fitted curve at half-maximal effect; nearly all actives have a fitted effect of over 50% in size
# * = called active by the depositor; ? = inconclusive; nt = no result shown. Sampled rows, rich in hits. Any-hit rate of the full collection: about 2.9%. Unless noted, calls follow the shape of the dose curve; as a rule, active = well fitted curve in the direction sought with a large enough effect; inconclusive = small, poorly fitted or top-dose-only effect, or another doubt; inactive = no such curve, though single readings can be large; an effect the other way counts as inactive or inconclusive.
SMILES,a7 integrin act,IDH1 R132H inh,D3 ag,D3 antag,B2AR arrestin,IDH1 autofl,WT IDH1 inh,IDH1 R132H conf
O=C1c2[nH]nc(-c3ccccc3O)c2C(c2cccc(Cl)c2)N1CC1CCCO1 (configuration not stated),6.5%,?,-7.2,0.0,1.0%,9.6,0.4%,39.8µM*
CC1(C)CC(=O)C2=C(C1)N1C(=C(C#N)C2c2ccccc2Cl)N=C(N)c2ccccc21 (configuration not stated),0.9%,?,-2.1,10.0,2.5%,-0.6,3.2%,15.8µM*
COC(=O)c1ccc(NC(=O)c2nn(C)c3c2COc2ccccc2-3)cc1,nt,6.7%,3.2,nt,nt,nt,nt,nt
CN(C(=O)CSc1nc(-c2ccc(C(C)(C)C)cc2)c(C#N)c(=O)[nH]1)C1CCCCC1,?,?,-1.7,2.7,0.5%,0.1,?,44.7µM*
CC(=O)c1ccc(N2CCN(S(=O)(=O)c3cc(-c4onc(C)c4C)ccc3C)CC2)cc1,nt,10.2%,4.2,nt,nt,nt,nt,nt
CC(C)OC(=O)CSc1nc(N2CCOCC2)c2c(c1C#N)CC(C)(C)OC2,-22.7%,?,10.3,0.6,0.3%,-6.5,4.6%,35.5µM*
